Screening results as filed in PubChem.
A selection: hits, their analogues and other compounds. The true share with any hit is near 9.3%.
ELG1 genotoxic: induces genotoxicity in HEK293T cells with luciferase-tagged ELG1 | Potency, µM (highest dose often 46 µM), inactives show at the top dose activity change, positive = activation, actives largely listed as activators | 330,000 compounds, 1.3% hits | HEK293T ELG1-luciferase reporter, luminescence, 16 h; further: % of control where 0% means no effect; nearly all actives have a fitted effect of over 60% in size
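Genotoxic stress is detected as increased luminescence from luciferase-tagged ELG1 in HEK293T cells, measured with ONE-Glo after a 16 hr treatment at 37 °C.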
Rab9 prom act: activates the Rab9 promoter; Huh7 Rab9 promoter-luciferase reporter, luminescence, 24 h; Potency, µM (doses to about 9.22 µM), for inactives: at the top dose activation, negative = inhibition, most hits filed as activators; 320,000 compounds, 2.8% hits; further: % of control where 0% means no effect; nearly all actives have a fitted effect of over 60% in size
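Stable Rab9-luc Huh7, 1500 cells/well, 2 h settle; cmpd in DMSO, 24 h, 37 °C/5% CO2; luciferase reagent 10 min RT; luminescence.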
FLuc modulator: inhibits or activates purified firefly luciferase, miR-21 counter-screen | P08659 | purified FLuc, Km substrates, luminescence inhibition | 360,000 compounds, 6.9% hits | Potency, µM (doses to about 57.5 µM), for inactives: at the highest dose activity change, negative = inhibition, most hits filed as inhibitors | AID 588342;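 further: plate controls were vehicle for no effect and reference inhibitor for full effect; nearly all actives have a fitted effect of over 55% in size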
Target sequence (P08659 whole entry, looked up): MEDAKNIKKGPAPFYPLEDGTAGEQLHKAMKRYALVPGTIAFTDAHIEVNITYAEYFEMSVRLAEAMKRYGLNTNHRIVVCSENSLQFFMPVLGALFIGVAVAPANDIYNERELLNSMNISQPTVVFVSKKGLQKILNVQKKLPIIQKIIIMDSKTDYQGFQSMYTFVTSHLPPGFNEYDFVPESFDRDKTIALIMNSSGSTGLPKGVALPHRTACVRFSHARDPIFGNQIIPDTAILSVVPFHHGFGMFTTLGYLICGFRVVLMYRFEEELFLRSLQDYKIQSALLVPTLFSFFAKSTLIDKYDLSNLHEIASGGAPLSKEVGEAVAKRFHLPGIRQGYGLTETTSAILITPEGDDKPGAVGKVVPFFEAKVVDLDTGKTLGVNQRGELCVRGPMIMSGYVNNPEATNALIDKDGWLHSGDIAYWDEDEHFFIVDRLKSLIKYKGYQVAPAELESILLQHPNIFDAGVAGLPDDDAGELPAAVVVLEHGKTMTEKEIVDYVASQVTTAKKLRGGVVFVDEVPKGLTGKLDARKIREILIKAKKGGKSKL
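Purified P. pyralis luciferase (10nM final) with 10uM D-luciferin and 10uM ATP (Km levels) in 50mM Tris acetate pH 7.5, 10mM Mg acetate, 0.01% Tween-20, 0.05% BSA; qHTS 6-point titration, ~60 µM downward; luminescence read.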
ELG1 repair inh: ELG1-dependent DNA repair inhibition. HEK293T ELG1-luciferase reporter, luminescence, 16 h; DNA damage induced by 5-fluorouridine. Potency, µM (doses to about 46.1 µM), for the others: at the top dose activity change, negative = inhibition, usual class: inhibitors. 330,000 compounds, 2.3% hits. AID 504467; further: on the % scale 0 is the no-effect control and ±100 the full control effect; nearly all actives have a fitted effect of over 55% in size
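Overnight (16 hr) co-exposure of 2,000 cells/well to 5-fluorouridine and compound at 37 °C preceded detection. Luciferase was quantified via ONE-Glo luminescence; loss of signal denotes inhibition.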
NPC1 prom act: activates the NPC1 promoter | Potency, µM (doses to about 9.22 µM), for inactives: top-dose activation, hits mostly activators | Huh7 NPC1 promoter luciferase reporter, 24 h | AID 485313 | 320,000 compounds, 2.4% hits; further: % of control where 0% means no effect; nearly all actives have a fitted effect of over 60% in size
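Quantitative HTS used a cell-based reporter: Huh7 cells stably bearing the NPC1 promoter upstream of luciferase were treated with compounds for 24 h, and promoter activation was read as luminescence.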
SMN2 splice enh: SMN2 splice variant enhancement | HEK293 SMN2-luciferase splicing reporter, luminescence, 30-36 h | Potency, µM (doses to about 46.1 µM), inactives show top-dose activity change, positive = activation, usual class: activators | 210,000 compounds, 2.8% hits | AID 1458; further: % of control where 0% means no effect; nearly all actives have a fitted effect of over 55% in size
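HEK293 cells carry an SMN2 minigene-luciferase reporter in which exon 7 inclusion puts luciferase in frame. Cells were seeded at 2000 cells/well, attached for 10-12 hours, then exposed to compounds for 30-36 hours at 37C before ONE-Glo luminescence.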
* marks the source's active call; other numbers are inactive results; ? = inconclusive; · = no result shown. The call rests on the fitted dose curve; in most records, active means well fitted curve in the direction sought with a large enough effect; inconclusive means small, poorly fitted or top-dose-only effect, or another doubt; inactive means no such curve, though single readings can be large; an effect the other way counts as inactive or inconclusive. Potency means the concentration at half of the fitted maximal effect.

SMILES	ELG1 genotoxic	Rab9 prom act	FLuc modulator	ELG1 repair inh	NPC1 prom act	SMN2 splice enh
CCOC(=O)c1c(NC(=O)/C=C/C(=O)O)sc(C)c1-c1ccc(C(C)(C)C)cc1	-2.8%	-5.1%	?	11.6µM*	-7.4%	-64.8%
Cc1nn(-c2ccccc2)c(N)c1N=Nc1cccc(S(=O)(=O)N2CCOCC2)c1	-3.1%	-6.1%	?	0.0%	-7.6%	·
Cc1cccc(NC(=O)c2onc3c2CCCC3)c1C	?	2.82µM*	7.57µM*	?	4.47µM*	29.0%
COc1ccc(-c2nnc(SCC(=O)N/N=C/c3ccccc3C(=O)O)n2-c2ccccc2)cc1	1.7%	-3.6%	?	9.1%	-2.9%	14.0%
C=CCSc1nnc(NC(=O)C2=COCCO2)s1	?	2.24µM*	16.9µM*	?	3.98µM*	·
CC1CCCCC1NC(=O)CSc1ccc([N+](=O)[O-])cc1 (centres undefined)	-4.5%	1.9%	-1.3%	-15.1%	-0.5%	·
O=C(NCc1cccc(Cl)c1)c1oc(=O)c2ccccc2c1-c1ccccc1	·	·	0.9%	·	·	-3.0%
Nc1ccccc1C(=O)NNC(=O)C(=O)/C=C(\O)c1ccccc1	14.6%	20.6%	13.5µM*	?	16.8%	·
c1ccc2c(COn3nnc4ccccc43)cccc2c1	8.91µM*	2.51µM*	10.7µM*	?	?	·
O=C(Nc1sc2c(c1-c1nc3ccccc3[nH]1)CCCC2)C1CCCC1	1.5%	7.9%	?	?	6.4%	-3.8%
O=C(CC(C(=O)O)c1ccccc1)c1cccs1 (centres undefined)	-1.7%	7.8%	3.3%	15.6%	-0.5%	·
Cc1ccc(S(=O)(=O)Cn2nnnc2C(C(C)C)N2CCC(O)CC2)cc1 (centres undefined)	-0.7%	-2.5%	2.3%	4.7%	-3.6%	·
c1ccc(CCCc2nc(-c3ccccn3)no2)cc1	?	2.24µM*	16.9µM*	?	2.82µM*	20µM*
CCN(CC)C(=O)c1sc2c(c1C)c(=O)n(Cc1ccccc1)c(=O)n2Cc1c(C)cc(C)cc1C	·	·	-0.3%	·	·	·
CCN(CC)S(=O)(=O)c1cccc(-c2nnc(SCc3nnc(-c4cccs4)o3)n2N)c1	-14.6%	3.7%	-5.5%	20.6µM*	9.3%	-15.9%
C=CCOc1ccc(/C=C2\SC(=S)N(C(C(=O)O)c3ccccc3)C2=O)cc1 (centres undefined)	-2.8%	-3.4%	21.3µM*	-1.4%	-0.4%	·
COc1ccc(C(=O)COC(=O)c2cccnc2Cl)c(OC)c1	20.6µM*	2.24µM*	10.7µM*	?	21.4%	-0.5%
O=C(CCc1nnc(C2(c3ccc(Cl)cc3)CCC2)o1)N1CCCC1	?	?	16.9µM*	?	?	·
Cn1c(=O)c2c(nc(Br)n2CC(=O)C23CC4CC(CC(C4)C2)C3)n(C)c1=O	-2.2%	-1.9%	4.4%	14.6µM*	13.0%	-16.6%
O=C(Nc1cccc(NC(=O)c2cncc(Br)c2)c1)c1cncc(Br)c1	-10.4%	2.1%	3.3%	20.6µM*	-2.0%	·
Cc1ccc(S(=O)(=O)Nc2nc3ccc(N)cc3s2)cc1	0.4%	-1.1%	3.1%	-5.3%	0.1%	·
N#CCCn1c(O)c(N=NC(=O)CNC(=O)c2cccs2)c2ccccc21	0.1%	-0.7%	4.2%	-22.8%	-3.9%	·
CCC(=O)Nc1ccccc1C(=O)C(=O)Nc1ccccc1	7.7%	2.51µM*	2.4%	?	?	?
COc1cc2c(cc1NC(=O)CSCC(=O)O)oc1ccccc12	-1.1%	-0.8%	21.3µM*	10.1%	11.9%	8.6%
O=C(Nc1ccc(Cl)c(S(=O)(=O)N2CCCCC2)c1)c1cccnc1	-7.8%	-1.2%	3.3%	?	-6.6%	·
COc1ccc(S(=O)(=O)N2CCCCC2)cc1C(=O)Nc1cc(C)on1	0.3%	1.8%	-0.3%	7.1%	-2.4%	·
COc1cccc(-c2ncnn2-c2sc3c(c2C#N)CCCCC3)c1OC	·	·	0.953µM*	·	·	8.7%
CCC(C)(C)C1CCC2(CC1)NC(=S)N(c1ccccc1)N2 (centres undefined)	?	-2.7%	?	8.2µM*	-0.8%	·
CCc1ccc(-c2nc(SCC(=O)N(C)C3CCS(=O)(=O)C3)n[nH]2)cc1 (centres undefined)	14.4%	24.2%	?	?	13.5%	·
